{"source": "PubChem BioAssay (NCI)", "note": "“And” between values parts separate entries of the source, which are not always exact repeats. Equal values may be shown once. About 83,000 compounds went through this panel and 20% of them were active in at least one assay; those are over-represented in the sample as a whole.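 How to read the values: 0–100, growth inhibition (40 = 60% inhibited); 0, no net growth; -100 to 0, cell death (-40 = 40% of starting cells died; -100 = all dead).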 Values without a mark were called inactive. The source made the active and inactive calls. Rule for the calls: active = growth percent below 10; inactive = the rest."}
{"system": "MDA-MB-468 breast", "assay": "NCI-60 one-dose screen, 48 h (100 = growth as untreated, 0 = no growth, -100 = all killed)", "conditions": "10 µM unless noted"}
{"compound": "COc1ccc2c(c1)c(-c1nc(-c3cn(C)c4ncccc34)cs1)cn2CCCCN1CCCCC1", "growth": "-2.69% (active)"}
{"compound": "COc1ccc2c(c1)NC1=C(C(=O)OC1)C2c1cc(OC)c(OC)c(OC)c1", "note": "(stereo unspecified)", "growth": "-16.3% (active)"}
{"compound": "O=C(NCCCN1CC1)Nc1cccc2ccccc12", "growth": "103% and 90.7%"}
{"compound": "CCCCCN(CCCCC)CC(O)c1ccc(C)c(Cl)c1", "note": "(stereo unspecified)", "growth": "99.9%"}
{"compound": "COc1cc2c(c(OC)c1OC)-c1ccc([O-])c(=O)cc1[C@@H](NC(C)=O)CC2.COc1cc2c(c(OC)c1OC)-c1ccc([O-])c(=O)cc1[C@@H](NC(C)=O)CC2.[Cu+2]", "growth": "2.02% (active)"}
{"compound": "O=C(Nc1ccc(S(=O)(=O)F)cc1)Oc1ccccc1", "growth": "97.6%"}
{"compound": "COc1cc2ncnc(Nc3ccc(F)c(Cl)c3)c2cc1OCC(=O)N1CCN(C)CC1", "growth": "-32.4% (active)"}
{"compound": "CN(CCF)/N=N/c1nc[nH]c1C(N)=O", "growth": "26.7%"}
{"compound": "C[C@]12CCC(=O)C[C@@H]1CC[C@@H]1[C@@H]2CC[C@]2(C)[C@@H](OC(=O)N(CCCl)N=O)CC[C@@H]12", "growth": "-45.8% (active)"}
{"compound": "CC12CC(=O)C3(SC#N)C(CCC4=CC(=O)CCC43C)C1CCC2=O", "note": "(stereo unspecified)", "growth": "24.5%"}
{"compound": "CCC(=O)C(CC(C)N1CCCCCC1)(c1ccccc1)c1ccccc1", "note": "(stereo unspecified)", "growth": "95.6%"}
{"compound": "CN1C2CCC1[C@@H](COC(=O)c1ccccc1)[C@@H](O)C2", "note": "(stereo partly specified)", "growth": "86.1%"}
{"compound": "O=C(CCCC1CCCCC1)OCC(Cl)(Cl)Cl", "growth": "113%"}
{"compound": "CCCCCCCCCCOc1ccc(C(=O)Oc2ccc(CSP3(=O)OCC4OC(n5ccc(=O)[nH]c5=O)C(F)C4OP(=O)(O)OCC4OC(n5cnc6c(N)ncnc65)C(F)C4O3)cc2)cc1", "note": "(stereo unspecified)", "growth": "115%"}
{"compound": "CC(=O)O[C@@H]1C2=C(C)C3(CC3)[C@@](C)(O)C(=O)C2=C[C@@]1(C)CO", "growth": "-54% (active)"}
{"compound": "CCC(C)[C@H]1C(=O)O[C@H](C(C)C)C(=O)N(C)[C@@H](C(C)C)C(=O)O[C@H](C(C)C)C(=O)N(C)[C@@H](C(C)C)C(=O)O[C@H](C(C)C)C(=O)N1C", "note": "(stereo partly specified)", "growth": "-0.302% (active)"}
{"compound": "CCCCCCCCCCCCCCCC[N+](C)(C)C", "growth": "-77.9% (active) and -17% (active)"}
{"compound": "COC[CH2][Hg][C]#[C][Hg][CH2]COC", "growth": "110%"}
{"compound": "COc1cc(C2CC(=O)Nc3nc(N)[se]c32)c(OC)c2c1OCO2", "note": "(stereo unspecified)", "growth": "109%"}
{"compound": "CCCCn1c(=O)c(C(=O)NCc2ccccc2Cl)c(O)c2ccccc21", "growth": "70.6%"}
{"compound": "C[C@@]12CCCc3coc(c31)C(=O)c1cc3c(cc12)C(=O)C1=C(NCCS1(=O)=O)C3=O", "growth": "-65.6% (active)"}
{"compound": "CC12CCC(=O)C=C1CCC1C2CCC2(C)C(C(=O)COC(=O)Cc3ccc(N(CCCl)CCCl)cc3)CCC12", "note": "(stereo unspecified)", "growth": "64.1%"}
{"compound": "C=C=[CH][Sn]([c]1ccccc1)([c]1ccccc1)[c]1ccccc1", "growth": "-66.5% (active)"}
{"compound": "N#CC1C(C#N)C2CCC1C1C2N1c1ccccc1", "note": "(stereo unspecified)", "growth": "102%"}
{"compound": "CCOC(=O)C(NC(=O)C(Cc1ccc(N(CCCl)CCCl)cc1)NC(C)=O)C(C)C", "note": "(stereo unspecified)", "growth": "92.3%"}
{"compound": "CC1(C)CC(=O)CC(C)(C)N1N=O", "growth": "124%"}
